Test [1] can be described thus: antimalarial activity against Dd2 strain (AID 2302;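 active = growth inhibition above 50% at the single 2 µM test dose, taken to imply half-maximal potency below 2 µM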;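 also: 0% = DMSO untreated growth and 100% = chloroquine plus artemisinin killed control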). The conditions noted are these: P. falciparum Dd2 in RBCs, LDH growth readout, 72 h; at 2 µM; hits give high values.
The nature of test [2]: HepG2 cytotoxicity, primary screen, cytotoxicity control for P. falciparum antimalarial project, cell-based, ATP luminescence (AID 2303;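 active = inhibition above 50%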;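 also: 0% = DMSO wells and 100% = digitonin-killed cells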). The conditions noted are these: HepG2 viability, 24-48 h, at 10 µM, hits give high values.
Test [3] addresses L-lactate dehydrogenase (Plasmodium falciparum (isolate CDC / Honduras)) (UniProt Q27743). The test is described as follows: PfLDH activity inhibition – cell lysate, 3D7 strain, counter-screen for P. falciparum growth inhibition project (AID 2304).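 Also: 0% = vehicle and 100% = reference inhibitor.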 Conditions: P. falciparum 3D7 crude extract, LDH APAD/NBT absorbance; at 2 µM; hits give high values.
Test [4] is described as follows: inhibition of 3D7 malaria parasite growth – strain 3D7 (AID 2306).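 Also: 0% = DMSO wells and 100% = chloroquine plus artemisinin control wells.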 Conditions: P. falciparum 3D7 erythrocytic growth, LDH absorbance, 72 h; at 2 µM; hits give high values.
Test [5] concerns the target Calcium-dependent protein kinase 1 (Plasmodium falciparum (isolate 3D7)) (UniProt P62344). As to the kind of experiment: PfCDPK1 kinase inhibitors, biochemical, TCAMS library (AID 1159585; cut-off not given, nearly all actives have IC50 up to about 0.98 µM;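 also: inhibitors leave more ATP so luminescence rises with inhibition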). The conditions noted are these: recombinant PfCDPK1, Kinase-Glo ATP depletion luminescence. Background: In Kinase-Glo more light means more ATP remaining.
The target in test [6] is Plasmodium falciparum protein kinase 6 (PK6, PF3D7_1337100) (UniProt Q8IDW1). As to the kind of experiment: PfPK6 kinase inhibitors, biochemical, TCAMS library (AID 1159586). The conditions noted are these: recombinant PfPK6, Kinase-Glo ATP depletion luminescence.
Test [7] deals with Protein kinase 7 (PK7), Plasmodium falciparum 3D7 (PF3D7_0213400) (UniProt Q7YTF7). The test is described as follows: inhibition of Plasmodium PK7 catalytic activity – biochemical, TCAMS antimalarial set, Kinase-Glo luminescence (AID 1159587). Conditions: recombinant PfPK7, Kinase-Glo ATP depletion luminescence.
The target in test [8] is Calcium-dependent protein kinase 4 (Plasmodium falciparum (isolate 3D7)) (UniProt Q8IBS5). As to the kind of experiment: PfCDPK4 kinase inhibitors, biochemical, TCAMS library (AID 1159588; cut-off not given, nearly all actives have IC50 up to about 0.91 µM). The conditions noted are these: recombinant PfCDPK4, Kinase-Glo ATP depletion luminescence.

The structures appear in SMILES notation. Values without a mark were called inactive. For some of these results: Entries with a potency or affinity are not part of this list. Activity calls are given as the source filed them. Unless noted, no rule for the calls is given here.

Sequence of Plasmodium falciparum protein kinase 6 (PK6, PF3D7_1337100) (Q8IDW1 1-305): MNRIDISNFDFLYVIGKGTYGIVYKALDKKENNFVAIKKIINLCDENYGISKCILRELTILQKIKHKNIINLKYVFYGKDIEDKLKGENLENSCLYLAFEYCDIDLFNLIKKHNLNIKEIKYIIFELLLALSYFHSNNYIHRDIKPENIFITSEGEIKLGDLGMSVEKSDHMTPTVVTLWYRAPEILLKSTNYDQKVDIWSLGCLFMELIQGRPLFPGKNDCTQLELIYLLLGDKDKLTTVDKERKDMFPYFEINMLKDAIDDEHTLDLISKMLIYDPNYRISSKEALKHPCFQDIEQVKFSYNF
Sequence of Calcium-dependent protein kinase 1 (Plasmodium falciparum (isolate 3D7)) (P62344 whole entry, looked up): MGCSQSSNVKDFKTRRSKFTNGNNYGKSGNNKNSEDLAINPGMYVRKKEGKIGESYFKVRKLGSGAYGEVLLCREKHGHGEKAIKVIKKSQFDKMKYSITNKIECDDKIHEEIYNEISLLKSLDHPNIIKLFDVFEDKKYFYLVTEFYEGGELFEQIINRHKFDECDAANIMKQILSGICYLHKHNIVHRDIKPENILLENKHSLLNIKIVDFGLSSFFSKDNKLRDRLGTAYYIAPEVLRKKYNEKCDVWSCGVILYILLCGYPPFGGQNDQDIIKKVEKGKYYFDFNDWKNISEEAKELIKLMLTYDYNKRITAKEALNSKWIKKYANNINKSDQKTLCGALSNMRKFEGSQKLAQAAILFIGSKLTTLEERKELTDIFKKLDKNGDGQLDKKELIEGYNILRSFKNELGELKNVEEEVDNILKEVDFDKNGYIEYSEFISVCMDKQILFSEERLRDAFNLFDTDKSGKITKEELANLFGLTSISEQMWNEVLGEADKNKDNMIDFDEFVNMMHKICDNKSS
Sequence of Protein kinase 7 (PK7), Plasmodium falciparum 3D7 (PF3D7_0213400) (Q7YTF7 1-343): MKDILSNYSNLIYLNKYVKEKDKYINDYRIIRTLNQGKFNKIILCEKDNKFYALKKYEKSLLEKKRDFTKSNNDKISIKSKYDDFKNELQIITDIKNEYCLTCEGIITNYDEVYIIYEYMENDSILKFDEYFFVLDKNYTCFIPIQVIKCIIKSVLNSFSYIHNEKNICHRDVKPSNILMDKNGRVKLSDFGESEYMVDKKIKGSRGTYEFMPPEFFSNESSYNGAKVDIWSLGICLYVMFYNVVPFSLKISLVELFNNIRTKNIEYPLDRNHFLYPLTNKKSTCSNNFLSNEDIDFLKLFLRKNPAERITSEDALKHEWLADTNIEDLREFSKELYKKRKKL
Sequence of Calcium-dependent protein kinase 4 (Plasmodium falciparum (isolate 3D7)) (Q8IBS5 whole entry, looked up): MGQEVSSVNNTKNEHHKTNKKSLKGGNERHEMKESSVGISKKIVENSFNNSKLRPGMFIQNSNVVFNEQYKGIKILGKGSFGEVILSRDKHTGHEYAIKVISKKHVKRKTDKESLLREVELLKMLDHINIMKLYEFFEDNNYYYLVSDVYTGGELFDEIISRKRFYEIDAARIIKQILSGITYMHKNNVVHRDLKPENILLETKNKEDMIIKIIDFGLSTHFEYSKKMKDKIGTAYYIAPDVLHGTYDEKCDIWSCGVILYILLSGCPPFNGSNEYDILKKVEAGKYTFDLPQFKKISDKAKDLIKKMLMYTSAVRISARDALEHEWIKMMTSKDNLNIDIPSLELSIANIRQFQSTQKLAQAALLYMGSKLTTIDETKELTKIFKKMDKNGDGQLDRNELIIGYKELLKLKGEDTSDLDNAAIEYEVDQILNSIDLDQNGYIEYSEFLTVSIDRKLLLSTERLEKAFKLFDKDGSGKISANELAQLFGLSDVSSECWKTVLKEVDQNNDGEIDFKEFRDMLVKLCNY
Sequence of L-lactate dehydrogenase (Plasmodium falciparum (isolate CDC / Honduras)) (Q27743 whole entry, looked up): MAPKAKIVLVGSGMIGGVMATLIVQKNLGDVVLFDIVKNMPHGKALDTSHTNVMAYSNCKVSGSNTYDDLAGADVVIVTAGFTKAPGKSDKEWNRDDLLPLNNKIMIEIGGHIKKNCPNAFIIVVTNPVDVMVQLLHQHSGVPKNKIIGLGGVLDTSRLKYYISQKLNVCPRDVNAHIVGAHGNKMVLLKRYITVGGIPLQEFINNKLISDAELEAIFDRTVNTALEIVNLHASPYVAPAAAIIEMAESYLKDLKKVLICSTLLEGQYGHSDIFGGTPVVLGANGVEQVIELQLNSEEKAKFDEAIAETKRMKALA

In the case of `CN1CCC(C(=O)N(Cc2ccc(-c3ccc(CNCCc4ccccc4)cn3)cc2)C2CCN(Cc3ccccc3)CC2)CC1`, the growth inhibition in test [1] is 99% (active); in test [4], 100% (active). The inhibition in test [2] is 24%; in test [3] it was -6%. The outcome in test [5], in test [6], in test [7] and in test [8] was inactive.
As to `COc1ccc(/C=C/C(=O)NCCCCCN2CCC(c3c[nH]c4ccccc34)CC2)cc1O`, the results for the growth inhibition in test [1] and in test [4] were 1% and 91% (active), respectively. Further, the inhibition in test [2] is 9%; in test [3], -5%. For the same compound, the outcome in test [5], in test [6], in test [7] and in test [8] was inactive.
As to `O=S(=O)(c1csc2ccccc12)N(CCC(O)(C(F)(F)F)C(F)(F)F)Cc1cccc(O)c1`, the growth inhibition was 100% (active) in test [1] and 101% (active) in test [4]. The figures for the inhibition in test [2] and in test [3] were -11% and 7%, respectively. Moreover, the outcome in test [5], in test [6], in test [7] and in test [8] was inactive.
Turning to `OCC1CCN(Cc2ccc(-c3ccc(-c4nc5ccc(C(F)(F)F)cc5[nH]4)cc3)cc2)CC1`, the growth inhibition in test [1] is 91% (active); in test [4], 100% (active). For the same compound, the figures for the inhibition in test [2] and in test [3] were 17% and -2%, respectively. For the same compound, the outcome in test [5], in test [6], in test [7] and in test [8] was inactive.
As to `COc1ccc(N2C(=O)c3c(c4ccccc4n3C)C2c2ccccc2O)cc1` (stereo not given), the figures for the growth inhibition in test [1] and in test [4] were 91% (active) and 96% (active), respectively. Moreover, the inhibition in test [2] is 32%; in test [3] it was 3%. For the same compound, the result in test [5], in test [6], in test [7] and in test [8] was inactive.
For the compound `CC(Cc1ccc(NC(=O)c2ccc(CNCCCCc3ccccc3)cc2)cc1)NCCc1cccc(Cl)c1` (stereo not given), the values for the growth inhibition in test [1] and in test [4] were 96% (active) and 100% (active), respectively. Also, the figures for the inhibition in test [2] and in test [3] were 100% (active) and -1%, respectively. Moreover, the result in test [5], in test [6], in test [7] and in test [8] was inactive.
For the compound `CCCc1nc2c(N3CC(NC(=O)/C=C/c4ccccc4)C3)cccc2n1C1CC1`, the growth inhibition in test [1] is 68% (active); in test [4], 83% (active). Besides, the results for the inhibition in test [2] and in test [3] were 1% and 0%, respectively. Moreover, the outcome in test [5], in test [6], in test [7] and in test [8] was inactive.
Regarding `N#Cc1ccc(NC(=NCCc2c[nH]c3ccccc23)Nc2ccc(-c3ccccc3)cc2)c(O)c1`, the growth inhibition is 75% (active) in test [1] and 96% (active) in test [4]. The inhibition in test [2] and in test [3] was 6% in each case. The outcome in test [5], in test [6], in test [7] and in test [8] was inactive.
With `CC(=O)c1ccc(NC(=O)Nc2ccc3nccc(N4CCN(C)CC4)c3c2)cc1`, the growth inhibition in test [1] is 93% (active); in test [4], 101% (active). Moreover, the inhibition was 2% in test [2] and -1% in test [3]. For the same compound, the outcome in test [5], in test [6], in test [7] and in test [8] was inactive.
As to `CN(C)C(=O)CC(=O)NCc1c(Cl)cccc1Cl`, the growth inhibition in test [1] was 2%; in test [4], 95% (active). The inhibition in test [2] is 2%; in test [3], -4%. Besides, the result in test [5], in test [6], in test [7] and in test [8] was inactive.
Consider `O=C1C(c2ccccc2)=C(Nc2ccc(OC(F)(F)F)cc2)c2ccccc21`, for which the growth inhibition in test [1] and in test [4] was 96% (active) each time. Moreover, the inhibition in test [2] was 18%; in test [3], 1%. The outcome in test [5], in test [6], in test [7] and in test [8] was inactive.
Regarding `COc1ccc(CC(=O)Nc2ccc(Nc3nc(C)cc(N(C)C)n3)cc2)cc1`, the growth inhibition in test [1] was 31%; in test [4], 97% (active). In addition, the values for the inhibition in test [2] and in test [3] were 17% and -3%, respectively. Moreover, the result in test [5], in test [6], in test [7] and in test [8] was inactive.
As for `COCCOc1nc(N)nc2ncc(Cc3cc(OC)ccc3OC)c(C)c12`, the growth inhibition was 0% in test [1] and 96% (active) in test [4]. The inhibition was 61% (active) in test [2] and -5% in test [3]. Also, the outcome in test [5], in test [6], in test [7] and in test [8] was inactive.
As for `COc1cc(N)c(Cl)cc1C(=O)NC1CCC(NCC2CCCCC2)CC1` (stereo not given), the growth inhibition in test [1] was 85% (active); in test [4] it was 90% (active). In addition, the figures for the inhibition in test [2] and in test [3] were 18% and 0%, respectively. The result in test [5], in test [6], in test [7] and in test [8] was inactive.
Turning to `Cc1cc(NCC(c2ccccc2)c2ccccc2)nc(NCC2CCCCC2)n1`, the figures for the growth inhibition in test [1] and in test [4] were 93% (active) and 100% (active), respectively. Further, the inhibition in test [2] was 12%; in test [3], 3%. For the same compound, the outcome in test [5], in test [6], in test [7] and in test [8] was inactive.
For the compound `O=C(Nc1cccc(-c2cccc(-c3nc4ccc(C(F)(F)F)cc4[nH]3)c2)c1)c1cccnc1`, the growth inhibition in test [1] was 70% (active); in test [4], 100% (active). Further, the values for the inhibition in test [2] and in test [3] were 57% (active) and -6%, respectively. The result in test [5], in test [6], in test [7] and in test [8] was inactive.
As to `c1cc(CNC2CCCC2)cc(-c2ccc(CNc3ccc4ncccc4c3)cc2)c1`, the growth inhibition is 24% in test [1] and 98% (active) in test [4]. Further, the figures for the inhibition in test [2] and in test [3] were 32% and -9%, respectively. In addition, the outcome in test [5], in test [6], in test [7] and in test [8] was inactive.
Consider `Cc1nc2ccc3ccc(CNc4ccc(C(=O)N[C@@H](CCC(=O)O)C(=O)N[C@@H](Cc5cccs5)C(=O)O)c(F)c4)cc3c2c(=O)[nH]1`, for which the growth inhibition is 96% (active) in test [1] and 97% (active) in test [4]. Moreover, the inhibition in test [2] is 43%; in test [3] it was 4%. The outcome in test [5], in test [6], in test [7] and in test [8] was inactive.
Consider `Cc1cc(NCCc2ccccc2)nc(/N=C(\N)Nc2ccc(Cl)cc2)n1`, for which the growth inhibition in test [1] was 100% (active); in test [4], 102% (active). Besides, the results for the inhibition in test [2] and in test [3] were 7% and 4%, respectively. For the same compound, the result in test [5], in test [6], in test [7] and in test [8] was inactive.
As to `Cc1cccc2[nH]c(-c3ccc(-c4ccc(CN5CCCC(N)C5)cc4)cc3)nc12` (stereo not given), the results for the growth inhibition in test [1] and in test [4] were 101% (active) and 99% (active), respectively. For the same compound, the inhibition was 33% in test [2] and -3% in test [3]. Moreover, the result in test [5], in test [6], in test [7] and in test [8] was inactive.

As usually defined, the inhibition is the relative decrease from the control value, in per cent.

Source of the values: PubChem BioAssay.
